Results taken from PubChem BioAssay (NCATS).
Inconclusive results are not listed. Active and inactive are the calls of the source. Unless noted, calls come from the whole dose curve; as a rule, active = well fitted curve in the direction sought with a large enough effect; inconclusive = small, poorly fitted or top-dose-only effect, or another doubt; inactive = no such curve, though single readings can be large; an effect the other way counts as inactive or inconclusive.

Columns and labels:
[1] = target: Lysosomal acid glucosylceramidase (Homo sapiens) (UniProt P04062); assay: Glucocerebrosidase-p2 (AID 348; in the data active = potency below about 10 µM; note: potency is the fitted concentration of half-maximal effect); details: purified GBA, blue fluorogenic substrate, 40 min
Outline: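 Compounds titrated from 0.6 nM upwards against 0.2 nM enzyme in pH 5.9 citric acid/KH2PO4, taurocholate, tween-20; blue fluorogenic substrate 80 uM, 40 min room temperature, stopped and read Ex 365/Em 440 for AC50.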

[2] = AP1 Signaling Pathway (AID 357; active = well fitted curve in either direction with a large enough effect, not every such curve was filed as active;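 note: ME-180 reporter cells stimulated with EGF at its EC50 level; % is set by controls: 0 for no effect and ±100 for the full control effect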); details: ME-180 AP-1-bla reporter, EGF-induced, beta-lactamase ratio, 5 h; at 7.69 µM (top of the series) unless noted
Outline: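 Modulation of EGF-driven AP-1 transcription was assessed with a beta-lactamase reporter in ME-180 cells. Compound and EC50 EGF were co-incubated 5 hours at 37 °C before 2.5-hour CCF4 loading at room temperature and dual-emission reading.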

[3] = target: Cytochrome P450 1A2 (Homo sapiens) (UniProt P05177); assay: p450-cyp1a2 (AID 410; calls by dose curve; note: potency is the fitted concentration of half-maximal effect); details: recombinant CYP1A2, luciferin-ME demethylation, luminescence; series mostly up to 57 µM
Outline: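 Luminescent readout of luciferin formed from Luciferin-ME by human CYP1A2; data normalized against complete inhibition by 57 uM furafylline. Enzyme 20nM, substrate 100uM at Km, 100mM KPO4 buffer, 60 min reaction at room temperature.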

[4] = NFAT Signaling Pathway (AID 444; active = well fitted curve in either direction with a large enough effect, not every such curve was filed as active;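 note: carbachol stimulus at about its EC50 of 1 µM final; % is set by controls: 0 for no effect and ±100 for the full control effect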); details: Jurkat NFAT-bla M1, carbachol, beta-lactamase ratio, 5 h; at 7.69 µM (top of the series) unless noted
Outline: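 Jurkat cells with NFAT-driven β-lactamase reporter and co-expressed M1 receptor, stimulated with carbachol (final 1 uM, ~EC50), compound titration, 5 h at 37 °C. CCF4 loaded 1 h at RT; 460/530 nm ratio gave %activity and AC50.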

[5] = Stat Signaling Pathway (AID 446; active = well fitted curve in either direction with a large enough effect, not every such curve was filed as active;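 note: ME-180 cervical cancer cells given 40 pM IL-6 alongside compound; SIE-controlled beta-lactamase reporter measured as 460/530 nm FRET emission ratio; % is set by controls: 0 for no effect and ±100 for the full control effect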); details: ME-180 SIE beta-lactamase reporter, IL-6 stimulated, 5 h; at 7.69 µM (top of the series) unless noted
Outline: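 Screening format detects activators and inhibitors alike: ME-180 SIE-bla cells stimulated at 40 pM IL-6 for 5 hrs with compound, then dual-emission beta-lactamase read at 405 nm excitation.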

[6] = target: Glucocorticoid receptor (Homo sapiens) (UniProt P04150); assay: GR-GFP Redistribution (AID 450;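 active = compounds whose dose series gives a full or clear partial fitted curve of increased nuclear translocation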; note: potency is the fitted concentration of half-maximal effect); details: U2OS GR-GFP nuclear translocation, laser cytometry, 2 h
[7] = target: Glucocorticoid receptor (Homo sapiens) (UniProt P04150); assay: GR-EFC Redistribution (AID 451; calls by dose curve; note: potency is the fitted concentration of half-maximal effect); details: CHO-K1 GR-EFC translocation, beta-gal luminescence, 2 h
Outline: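 CHO-K1 cells expressing nuclear EA and GR-ED fragments of b-gal; compounds titrated up to 46 uM final, 2 h at 37 C. GR nuclear translocation read as complemented b-gal luminescence after 1 h RT detection.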

[8] = target: Mitogen-activated protein kinase 10 (Mus musculus) (UniProt Q61831); assay: JNK3 AlphaScreen Assay (AID 530; active = well fitted curve in either direction with a large enough effect, not every such curve was filed as active;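 note: kinase came from lysate of stimulated human HepG2 cells; signal reports phosphorylation of biotinylated GST-cJun 1-79 at Ser73 with 10 µM ATP; % is set by controls: 0 for no effect and ±100 for the full control effect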); details: JNK3 lysate, c-Jun phosphorylation; series mostly up to 57.1 µM
Outline: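 Pre-activated (IL-1β/TNFα) JNK3 in HepG2 lysates phosphorylates biotin-GST-cJun(1-79), 10 uM ATP; anti-phospho-cJun(Ser73) AlphaScreen read at room temperature, pH 7.6 Tris buffer. Compounds pre-incubated 15 min as titrations.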

[9] = target: 3',5'-cyclic-AMP phosphodiesterase 4B (Homo sapiens) (UniProt Q07343); assay: qHTS Assay for Inhibitors of PDE-IV (AID 607; active = well fitted activation curve with a large enough effect in the main read-out, with a control signal flat, not every such curve was filed as active; note: % of control where 0% means no effect); details: HEK293 ACTOne CNG channel cells, membrane potential fluorescence; series mostly up to 22.9 µM
Outline: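 The readout is membrane depolarisation from a cAMP-sensing CNG channel, detected with a potential dye at ex 535/em 590. Cells were HEK293-derived (endogenous PDE-IV) at 1000 cells/well, titrated up to 22.9 uM final.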

[10] = target: Cytochrome P450 3A4 (Homo sapiens) (UniProt P08684); assay: qHTS Assay for Activators of Cytochrome P450 3A4 (AID 885); details: recombinant CYP3A4, Luciferin-PPXE luminescence, 60 min; series mostly up to 57.1 µM; note: nearly all actives have a fitted effect of over 65% in size
Outline: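 Steps: enzyme/substrate mix dispensed; compound added, 10 min RT; NADPH regeneration solution added, 60 min RT; luciferin detection buffer stops reaction; 20 min later luminescence measured.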

[11] = target: Dual specificity protein kinase CLK4 (Homo sapiens) (UniProt Q9HAZ1); assay: qHTS Assay for Inhibitors of CDC-like Kinase 4 (Kinase-Glo Assay) (AID 1770); details: recombinant Clk4, Kinase-Glo ATP depletion luminescence; series mostly up to 66.7 µM; note: nearly all actives have a fitted effect of over 65% in size; note: potency is the fitted concentration of half-maximal effect
Outline: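 25 nM Clk4 with 100 uM RS repeat peptide and 1 uM ATP (final) in Tris pH7.5, 10 mM MgCl2, 4.5 h at room temperature. Remaining ATP measured by Kinase-Glo luciferase luminescence.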

[12] = target: Dual specificity protein kinase CLK4 (Homo sapiens) (UniProt Q9HAZ1); assay: qHTS Assay for Inhibitors of CDC-like Kinase 4 (ADP-Glo Assay) (AID 1771); details: recombinant CLK4, ADP-Glo luminescence; series mostly up to 80 µM; note: nearly all actives have a fitted effect of over 70% in size; note: potency is the fitted concentration of half-maximal effect
Outline: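 Luminescence from ADP-Glo reports ADP produced by 25 nM Clk4 acting on 100 uM RS repeat peptide with 1 uM ATP over 1 hr at room temperature; residual ATP is depleted before ADP is converted to ATP for detection.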

[13] = target: Dual specificity protein kinase CLK4 (Homo sapiens) (UniProt Q9HAZ1); assay: qHTS Assay for Inhibitors of CDC-like Kinase 4 (ADP-FP Assay) (AID 1795); details: Transcreener ADP fluorescence polarization; series mostly up to 50 µM; note: nearly all actives have a fitted effect of over 60% in size; note: potency is the fitted concentration of half-maximal effect
Outline: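 Recombinant Clk4 (6.25 nM) phosphorylated 100 uM RS repeat peptide with 1 uM ATP in 25 mM Tris pH 7.5, 10 mM MgCl2, 0.5 mM EGTA, 2.5 mM DTT, 0.01% Triton X-100 for 1 h. ADP was detected by Transcreener ADP2 competitive fluorescence polarization after 30 min at room temperature.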

[14] = target: Ubiquitin carboxyl-terminal hydrolase 1 (Homo sapiens) (UniProt O94782); assay: Inhibitors of USP1/UAF1: Pilot qHTS (AID 504865); details: purified USP1/UAF1, Ub-rhodamine cleavage fluorescence; series mostly up to 54.9 µM;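 note: rhodamine fluorescence freed from ubiquitin-rhodamine substrate followed over time; top concentration of the series differs between compounds; % is set by controls: 0 for no effect and ±100 for the full control effect; nearly all actives have a fitted effect of over 35% in size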
Outline: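 USP1/UAF1 complex at 1 nM preincubated 15 min at room temperature with compound, then Ub-Rho substrate added at 150 nM final. Fluorescence (480/540 nm) read kinetically in 50 mM HEPES pH 7.8, 0.5 mM EDTA, 1 mM TCEP, 0.1 mg/ml BSA, 0.01% Tween-20.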

[15] = Primary qHTS for small molecule stabilizers of the endoplasmic reticulum resident proteome: Secreted ER Calcium Modulated Protein (SERCaMP) assay (AID 1508630); details: SH-SY5Y GLuc-SERCaMP (Gaussia luciferase released on ER calcium loss) secretion, thapsigargin, luminescence; series mostly up to 38.4 µM; note: % is set by controls: 0 for no effect and ±100 for the full control effect
Outline: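 GLuc-SERCaMP-expressing SH-SY5Y cells, pretreated 16 h with compound, are challenged with thapsigargin to empty ER calcium stores; after 4 h, coelenterazine is added directly to the medium and luminescence is imaged.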

[16] = target: Cytochrome P450 3A4 (Homo sapiens) (UniProt P08684); assay: qHTS Assay for Inhibitors and Substrates of Cytochrome P450 3A4 (AID 884); details: recombinant CYP3A4, Luciferin-PPXE luminescence; series mostly up to 57.1 µM; note: potency is the fitted concentration of half-maximal effect; nearly all actives have a fitted effect of over 50% in size
Outline: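 20 nM human CYP3A4 with 25 uM Luciferin-PPXE (at KM) in 200 mM KPO4, preincubated 10 min with compound; NADPH regeneration started a 60 min RT reaction. Luciferin detected by luminescence, normalized to 57 uM ketoconazole as full inhibition.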

Sequence of 3',5'-cyclic-AMP phosphodiesterase 4B (Homo sapiens) (Q07343 whole entry, looked up): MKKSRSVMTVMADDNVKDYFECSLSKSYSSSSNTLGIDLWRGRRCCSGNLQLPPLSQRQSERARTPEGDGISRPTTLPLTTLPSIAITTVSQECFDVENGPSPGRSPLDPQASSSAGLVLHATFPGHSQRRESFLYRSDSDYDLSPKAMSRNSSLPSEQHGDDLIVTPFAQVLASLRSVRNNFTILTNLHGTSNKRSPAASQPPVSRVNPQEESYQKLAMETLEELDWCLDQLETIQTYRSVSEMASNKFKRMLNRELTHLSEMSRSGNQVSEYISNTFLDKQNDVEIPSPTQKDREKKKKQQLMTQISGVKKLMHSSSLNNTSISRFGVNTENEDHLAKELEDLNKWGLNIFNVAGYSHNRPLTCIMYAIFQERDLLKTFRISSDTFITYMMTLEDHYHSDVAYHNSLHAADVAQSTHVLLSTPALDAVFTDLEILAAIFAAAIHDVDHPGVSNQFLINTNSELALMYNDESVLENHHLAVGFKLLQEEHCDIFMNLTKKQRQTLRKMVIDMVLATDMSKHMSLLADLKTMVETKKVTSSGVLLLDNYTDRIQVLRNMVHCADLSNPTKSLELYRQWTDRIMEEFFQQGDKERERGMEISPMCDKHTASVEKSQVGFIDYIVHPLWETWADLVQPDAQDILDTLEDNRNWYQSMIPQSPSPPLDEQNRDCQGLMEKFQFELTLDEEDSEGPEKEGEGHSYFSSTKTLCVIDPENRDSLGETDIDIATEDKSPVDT
Sequence of Lysosomal acid glucosylceramidase (Homo sapiens) (P04062 whole entry, looked up): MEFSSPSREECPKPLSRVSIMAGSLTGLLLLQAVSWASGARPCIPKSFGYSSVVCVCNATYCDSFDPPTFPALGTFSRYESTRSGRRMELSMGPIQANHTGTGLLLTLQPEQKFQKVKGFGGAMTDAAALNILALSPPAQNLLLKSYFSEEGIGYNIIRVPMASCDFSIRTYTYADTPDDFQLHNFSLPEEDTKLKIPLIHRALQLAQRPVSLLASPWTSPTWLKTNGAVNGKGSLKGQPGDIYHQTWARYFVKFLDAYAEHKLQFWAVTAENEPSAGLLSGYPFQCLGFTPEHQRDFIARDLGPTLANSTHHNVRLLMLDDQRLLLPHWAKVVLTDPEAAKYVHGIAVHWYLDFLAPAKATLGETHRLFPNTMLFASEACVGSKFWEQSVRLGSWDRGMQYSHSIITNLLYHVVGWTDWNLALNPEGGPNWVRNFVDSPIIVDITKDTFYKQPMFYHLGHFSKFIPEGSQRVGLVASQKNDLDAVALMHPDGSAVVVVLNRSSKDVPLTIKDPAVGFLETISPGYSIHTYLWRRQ
Sequence of Cytochrome P450 1A2 (Homo sapiens) (P05177 whole entry, looked up): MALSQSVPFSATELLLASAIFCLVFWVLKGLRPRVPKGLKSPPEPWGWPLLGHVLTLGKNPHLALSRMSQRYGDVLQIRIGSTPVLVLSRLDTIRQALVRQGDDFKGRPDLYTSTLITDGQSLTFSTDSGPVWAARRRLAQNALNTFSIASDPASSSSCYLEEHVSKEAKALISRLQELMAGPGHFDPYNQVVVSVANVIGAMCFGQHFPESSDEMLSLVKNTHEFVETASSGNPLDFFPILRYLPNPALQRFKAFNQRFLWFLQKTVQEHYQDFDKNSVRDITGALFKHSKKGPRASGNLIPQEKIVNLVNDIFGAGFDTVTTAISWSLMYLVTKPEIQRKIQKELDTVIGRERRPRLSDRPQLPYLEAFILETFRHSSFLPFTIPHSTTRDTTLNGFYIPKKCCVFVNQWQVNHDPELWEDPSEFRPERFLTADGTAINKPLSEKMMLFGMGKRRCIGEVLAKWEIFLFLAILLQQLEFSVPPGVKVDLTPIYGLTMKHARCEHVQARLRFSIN
Sequence of Cytochrome P450 3A4 (Homo sapiens) (P08684 whole entry, looked up): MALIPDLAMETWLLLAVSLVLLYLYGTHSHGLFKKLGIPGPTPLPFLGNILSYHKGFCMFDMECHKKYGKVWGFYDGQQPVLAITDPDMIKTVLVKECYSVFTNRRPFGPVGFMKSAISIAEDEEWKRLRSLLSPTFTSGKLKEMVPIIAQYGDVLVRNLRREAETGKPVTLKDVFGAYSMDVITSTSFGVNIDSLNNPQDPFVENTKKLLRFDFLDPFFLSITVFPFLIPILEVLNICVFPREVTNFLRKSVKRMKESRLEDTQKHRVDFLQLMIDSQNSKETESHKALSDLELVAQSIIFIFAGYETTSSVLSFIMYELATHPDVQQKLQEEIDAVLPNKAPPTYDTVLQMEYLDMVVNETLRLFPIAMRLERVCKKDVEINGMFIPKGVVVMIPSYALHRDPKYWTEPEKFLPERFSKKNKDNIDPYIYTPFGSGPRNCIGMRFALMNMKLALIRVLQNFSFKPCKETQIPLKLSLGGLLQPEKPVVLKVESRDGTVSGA
Sequence of Ubiquitin carboxyl-terminal hydrolase 1 (Homo sapiens) (O94782 whole entry, looked up): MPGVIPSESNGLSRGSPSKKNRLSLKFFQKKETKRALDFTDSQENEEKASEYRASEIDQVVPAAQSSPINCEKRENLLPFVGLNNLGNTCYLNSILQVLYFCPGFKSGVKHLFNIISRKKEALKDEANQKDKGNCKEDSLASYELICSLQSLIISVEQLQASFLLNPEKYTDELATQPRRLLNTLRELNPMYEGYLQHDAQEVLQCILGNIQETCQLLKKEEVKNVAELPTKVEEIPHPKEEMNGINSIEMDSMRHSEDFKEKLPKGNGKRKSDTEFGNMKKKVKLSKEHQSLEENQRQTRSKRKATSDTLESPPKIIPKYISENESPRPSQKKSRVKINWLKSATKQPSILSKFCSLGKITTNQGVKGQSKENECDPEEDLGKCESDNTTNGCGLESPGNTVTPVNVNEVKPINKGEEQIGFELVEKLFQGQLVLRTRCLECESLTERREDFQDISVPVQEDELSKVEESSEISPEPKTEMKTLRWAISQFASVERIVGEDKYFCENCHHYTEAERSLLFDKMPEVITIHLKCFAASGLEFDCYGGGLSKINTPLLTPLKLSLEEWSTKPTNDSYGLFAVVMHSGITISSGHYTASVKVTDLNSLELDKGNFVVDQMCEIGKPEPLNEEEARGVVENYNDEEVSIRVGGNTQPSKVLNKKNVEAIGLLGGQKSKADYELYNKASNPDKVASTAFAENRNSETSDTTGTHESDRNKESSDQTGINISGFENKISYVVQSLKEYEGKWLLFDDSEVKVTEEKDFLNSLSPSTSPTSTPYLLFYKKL
Sequence of Glucocorticoid receptor (Homo sapiens) (P04150 whole entry, looked up, the tested form may be a part): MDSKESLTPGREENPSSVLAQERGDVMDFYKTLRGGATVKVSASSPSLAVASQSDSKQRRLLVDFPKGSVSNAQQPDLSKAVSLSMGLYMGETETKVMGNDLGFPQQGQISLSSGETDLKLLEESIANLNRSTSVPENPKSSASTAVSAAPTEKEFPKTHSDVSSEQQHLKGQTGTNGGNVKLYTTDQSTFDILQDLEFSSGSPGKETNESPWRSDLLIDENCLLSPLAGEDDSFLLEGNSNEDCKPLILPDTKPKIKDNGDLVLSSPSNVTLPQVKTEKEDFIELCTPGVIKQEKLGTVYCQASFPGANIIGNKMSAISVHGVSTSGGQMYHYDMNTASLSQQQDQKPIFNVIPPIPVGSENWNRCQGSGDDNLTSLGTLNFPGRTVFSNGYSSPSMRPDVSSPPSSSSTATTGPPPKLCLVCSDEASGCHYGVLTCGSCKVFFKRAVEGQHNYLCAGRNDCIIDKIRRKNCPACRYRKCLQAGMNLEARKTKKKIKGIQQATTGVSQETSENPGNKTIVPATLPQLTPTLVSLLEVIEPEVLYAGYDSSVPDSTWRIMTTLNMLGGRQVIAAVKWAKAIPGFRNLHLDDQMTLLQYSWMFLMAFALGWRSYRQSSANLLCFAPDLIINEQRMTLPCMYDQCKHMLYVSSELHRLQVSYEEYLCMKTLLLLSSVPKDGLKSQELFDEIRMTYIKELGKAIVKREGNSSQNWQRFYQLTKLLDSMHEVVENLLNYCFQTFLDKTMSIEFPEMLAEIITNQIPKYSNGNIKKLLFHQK
Sequence of Dual specificity protein kinase CLK4 (Homo sapiens) (Q9HAZ1 whole entry, looked up): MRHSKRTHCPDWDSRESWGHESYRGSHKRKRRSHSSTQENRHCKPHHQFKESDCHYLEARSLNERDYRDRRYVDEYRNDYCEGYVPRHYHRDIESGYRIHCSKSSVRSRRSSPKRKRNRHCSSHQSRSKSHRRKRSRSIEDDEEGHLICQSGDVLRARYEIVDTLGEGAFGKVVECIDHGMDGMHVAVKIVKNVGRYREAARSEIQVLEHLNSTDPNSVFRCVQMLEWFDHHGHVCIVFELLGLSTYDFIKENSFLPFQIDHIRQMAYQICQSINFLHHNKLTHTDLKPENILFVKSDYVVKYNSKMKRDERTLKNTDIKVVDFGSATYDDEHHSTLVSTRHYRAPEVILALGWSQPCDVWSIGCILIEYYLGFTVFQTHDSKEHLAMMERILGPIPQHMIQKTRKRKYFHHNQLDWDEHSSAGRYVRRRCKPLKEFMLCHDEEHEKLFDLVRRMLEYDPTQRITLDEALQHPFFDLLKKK

Cc1cnc(CNc2ccnc(-c3ccccc3C)n2)cn1
inactive: Potency [1] > 11.4 µM | activity change, negative = inhibition [2] 3.37% | activity change, negative = inhibition [4] -3.78% | activity, negative = inhibition [5] -1.97% | Potency [6] > 46 µM | Potency [7] > 46 µM | Potency [8] | Potency [9] | Potency [10] | Potency [11] | Potency [12] | Potency [13] | Potency [14] | outcome [15]
active: Potency [3] 12.6 µM

COc1ncc2nc(-c3cn(C)c4ccccc34)c(=O)n(-c3ccccc3)c2n1
inactive: Potency [1] > 11.4 µM | activity change, negative = inhibition [2] -0.341% | activity change, negative = inhibition [4] -18.5% | activity, negative = inhibition [5] 6.13% | Potency [6] > 9.22 µM | Potency [7] > 46 µM | Potency [8] | Potency [10] | Potency [11] | Potency [12] | Potency [13] | Potency [14] | outcome [15]
active: Potency [3] 5.01 µM

COc1ccccc1CNc1ccnc(-c2ccc(C(=O)N(C)C)cc2)n1
active: Potency [3] 12.6 µM
inactive: Potency [1] > 11.4 µM | activity change, negative = inhibition [2] -10.9% | activity change, negative = inhibition [4] 4.15% | activity, negative = inhibition [5] -1.46% | Potency [6] > 46 µM | Potency [7] > 46 µM | Potency [8] | Potency [9] | Potency [10] | Potency [11] | Potency [12] | Potency [13] | Potency [14] | outcome [15]

Cc1nc2cnc(Oc3ccccc3)nc2n(C2CC2)c1=O
active: Potency [3] 10 µM
inactive: Potency [1] > 11.4 µM | activity change, negative = inhibition [2] -5.18% | activity change, negative = inhibition [4] -1.18% | activity, negative = inhibition [5] -14.1% | Potency [6] > 9.22 µM | Potency [7] > 46 µM | Potency [8] | Potency [9] | Potency [10] | Potency [11] | Potency [12] | Potency [13] | Potency [14] | outcome [15]

COc1cccc(Cn2c(=O)c(-c3ccccc3)nc3cnc(OC)nc32)c1
active: Potency [3] 15.8 µM | Potency [16] 7.94 µM
inactive: Potency [1] > 11.4 µM | activity change, negative = inhibition [2] -11.6% | activity change, negative = inhibition [4] -17.4% | activity, negative = inhibition [5] 1.57% | Potency [6] > 9.22 µM | Potency [7] > 46 µM | Potency [8] | Potency [11] | Potency [12] | Potency [13] | Potency [14] | outcome [15]

O=c1c(-c2cccc(Cl)c2)nc2cncnc2n1C1CC1
active: Potency [3] 0.631 µM
inactive: Potency [1] > 11.4 µM | activity change, negative = inhibition [2] -20.9% | activity change, negative = inhibition [4] -7.65% | activity, negative = inhibition [5] -4.14% | Potency [6] > 9.22 µM | Potency [7] > 46 µM | Potency [8] | Potency [9] | Potency [10] | Potency [11] | Potency [12] | Potency [13] | Potency [14] | outcome [15]

c1ccc(CNc2ncncc2-c2ccc3c(c2)OCO3)cc1
inactive: Potency [1] > 11.4 µM | activity change, negative = inhibition [2] -23.4% | activity change, negative = inhibition [4] 7.28% | activity, negative = inhibition [5] -0.121% | Potency [6] > 46 µM | Potency [7] > 46 µM | Potency [8] | Potency [10] | Potency [14] | outcome [15]
active: Potency [3] 0.126 µM | Potency [16] 0.501 µM | Potency [11] 6.31 µM | Potency [12] 7.08 µM | Potency [13] 2.51 µM

CN(C)C(=O)c1ccc(-c2nccc(NCc3ccccc3)n2)cc1
active: Potency [3] 15.8 µM
inactive: Potency [1] > 11.4 µM | activity change, negative = inhibition [2] -2.34% | activity change, negative = inhibition [4] 15.6% | activity, negative = inhibition [5] -5.63% | Potency [6] > 46 µM | Potency [7] > 46 µM | Potency [8] | Potency [9] | Potency [10] | Potency [11] | Potency [12] | Potency [13] | Potency [14] | outcome [15]

CC(=O)NCCNc1ncnc2ccc(-c3ccc4c(c3)OCO4)cc12
active: Potency [3] 0.501 µM | Potency [16] 5.01 µM | Potency [11] 0.141 µM | Potency [12] 0.0891 µM | Potency [13] 0.126 µM
inactive: Potency [1] > 11.4 µM | activity change, negative = inhibition [2] -23.9% | activity change, negative = inhibition [4] 12.4% | activity, negative = inhibition [5] -10.3% | Potency [6] > 46 µM | Potency [7] > 46 µM | Potency [8] | Potency [10] | Potency [14] | outcome [15]

CN(C)C(=O)c1ccc(-c2nccc(Nc3ccc(F)cc3)n2)cc1
active: Potency [3] 6.31 µM
inactive: Potency [1] > 11.4 µM | activity change, negative = inhibition [2] -14.3% | activity change, negative = inhibition [4] -12.1% | activity, negative = inhibition [5] -4.15% | Potency [6] > 46 µM | Potency [7] > 46 µM | Potency [8] | Potency [9] | Potency [10] | Potency [11] | Potency [12] | Potency [13] | Potency [14] | outcome [15]

Cc1noc(C)c1-c1nccc(N(C)Cc2ccco2)n1
active: Potency [3] 2 µM
inactive: Potency [1] > 11.4 µM | activity change, negative = inhibition [2] 6.47% | activity change, negative = inhibition [4] -3.01% | activity, negative = inhibition [5] 3.88% | Potency [6] > 46 µM | Potency [7] > 46 µM | Potency [8] | Potency [9] | Potency [10] | Potency [11] | Potency [12] | Potency [13] | Potency [14] | outcome [15]

Cn1c(=O)c(-c2ccccc2)nc2cnc(OCc3ccccc3)nc21
inactive: Potency [1] > 11.4 µM | activity change, negative = inhibition [2] -1.1% | activity change, negative = inhibition [4] 4.72% | activity, negative = inhibition [5] -3.56% | Potency [6] > 9.22 µM | Potency [7] > 46 µM | Potency [8] | Potency [9] | Potency [10] | Potency [11] | Potency [12] | Potency [13] | Potency [14] | outcome [15]
active: Potency [3] 1.58 µM

COc1ccc(-n2c(=O)c(-c3cccc(Cl)c3)nc3cncnc32)cc1
inactive: Potency [1] > 11.4 µM | activity change, negative = inhibition [2] -20.5% | activity change, negative = inhibition [4] -14.1% | activity, negative = inhibition [5] -4.36% | Potency [6] > 9.22 µM | Potency [7] > 46 µM | Potency [8] | Potency [9] | Potency [10] | Potency [11] | Potency [12] | Potency [13] | Potency [14] | outcome [15]
active: Potency [3] 1 µM
